A short description of this assay: modulators of brain endothelial barrier permeability, primary screen, cell-based, FITC-avidin fluorescence, HTS (AID 1963498). Also: test concentration not given here. As to conditions: actives lie on both sides.

A number with no mark means an inactive call. Calls of active or inactive are those of the source. Rule as the data show it: active = fold change permeability below about 0.7 or above about 1.3; inactive = in between.

Take `O=c1cc(-c2ccc([N+](=O)[O-])cc2)nc2c(-c3ccc(Cl)cc3)c(Cc3ccccc3)[nH]n12`: the fold change permeability was 1.2.
To `C[C@H](Cc1ccc(O)c(O)c1)[C@@H](C)Cc1ccc(O)c(O)c1` belongs 1.
To `O=C1Nc2nc(-c3c(O)cccc3OCC3CC3)cc([C@@H]3CCCNC3)c2CO1` belongs 1.6 (active); to `S=C(S)N1CCCC1`, 1.
The result for `CC(C)NCC(O)c1ccc(NS(C)(=O)=O)cc1` (stereo not drawn) reads 0.7 (active).
Take `Nc1ccc(S(=O)(=O)Nc2ccnn2-c2ccccc2)cc1`: the fold change permeability is 1.2.
`C[N+](C)(C)CCOC(N)=O`: the fold change permeability was 0.9.
Consider `CCN(CC)CCOc1ccc(/C(=C(/Cl)c2ccccc2)c2ccccc2)cc1`, for which the fold change permeability was 1.2.
The result for `CC(=O)c1ccc2c(c1)N(CCCN(C)C)c1ccccc1S2` reads 1.6 (active); that for `COc1ccccc1CN[C@H]1CCCN[C@H]1c1ccccc1`, 0.7 (active).
With `CCOC(=O)C1=C(C)NC(C)=C(C(=O)OC)C1c1cccc(Cl)c1Cl` (stereo not drawn), the fold change permeability is 1.2.
The result for `Cc1nc2c([nH]1)c(=O)n(C)c(=O)n2Cc1ccco1` reads 0.7 (active); that for `CCCOc1ccccc1-c1nc2n[nH]nc2c(=O)[nH]1`, 1.9 (active).
To `C[C@]12CC[C@@H]3c4ccc(O)cc4C[C@@H](CCCCCCCCCS(=O)CCCC(F)(F)C(F)(F)F)[C@H]3[C@@H]1CC[C@@H]2O` (stereo partly drawn) belongs 1; to `Cc1ccccc1N1CCN(CCc2nnc3n2CCCC3)CC1`, 0.9.
The result for `CN1CCN(CCCN2c3ccccc3Sc3ccc(C(F)(F)F)cc32)CC1` reads 1.2; that for `O=c1n(CCCN2CCN(c3cccc(Cl)c3)CC2)nc2ccccn12`, 1.1; that for `COc1ccc(-c2ccc(N)[n+](CCCC(=O)O)n2)cc1`, 0.8.
Turning to `Oc1cc(O)cc(/C=C/c2ccc(O)c(O)c2)c1`, the fold change permeability is 0.7 (active).
`Cc1cc(Cn2cnc3c2C[C@@H](C(=O)O)N(C(=O)C(c2ccccc2)c2ccccc2)C3)ccc1N`: the fold change permeability is 1.
The result for `CC1(C)NC(=O)N(c2ccc([N+](=O)[O-])c(C(F)(F)F)c2)C1=O` reads 1.1; that for `Cc1ccccc1/C=C/C1=NCCN1`, 0.7 (active).
As for `C[C@H]1C[C@H]2[C@@H]3CCC4=CC(=O)C=C[C@]4(C)[C@@]3(Cl)[C@@H](O)C[C@]2(C)[C@@]1(O)C(=O)CO`, the fold change permeability was 1.2.
To `Cc1ccc(S(=O)(=O)/C=C/C#N)cc1` belongs 1.1; to `CN(C(=O)CCCOc1ccc2[nH]c(=O)ccc2c1)C1CCCCC1`, 0.9.
In the case of `O=C(O)C1=CCCNC1`, the fold change permeability was 1.
As to `Cn1cc(C(F)(F)F)nc1-c1ccc(OCC(O)CNCCOc2ccc(O)c(C(N)=O)c2)cc1` (stereo not drawn), the fold change permeability was 1.3 (active).
To `O=C(O)c1cccnc1C(=O)O` belongs 1.1.
For the molecule `CC/C(=N\NC(=O)c1ccnc(NCCCN2CCOCC2)c1)c1ccc(Cl)cc1O`, the fold change permeability was 0.8.
For `CCCCNc1ccc(C(=O)OCCN(C)C)cc1`, the fold change permeability is 1.8 (active).
The result for `N=C(N)SCCN` reads 1.1.
To `CN1C2CCCC1CC(NC(=O)c1nn(C)c3ccccc13)C2` (stereo not drawn) belongs 1.4 (active); to `CC(C)N1CCN(S(=O)(=O)c2ccc(NC(=O)c3ccc(C(F)(F)F)cc3[N+](=O)[O-])cc2)CC1`, 1.4 (active).
As to `O=C1NCC2(CCN(CCc3ccccc3)CC2)O1`, the fold change permeability was 1.
On to `COc1ccc2[nH]c([S@@](=O)Cc3ncc(C)c(OC)c3C)nc2c1`, for which the fold change permeability is 0.9.
To `NC(N)=NC(=O)c1nc(Cl)c(N2CCCCCC2)nc1N` belongs 1.1; to `N=C1CCCN1Cc1[nH]c(=O)[nH]c(=O)c1Cl`, 1.6 (active).
Consider `CCOC(=O)C12CC1/C(=N\O)c1ccccc1O2` (stereo not drawn), for which the fold change permeability is 1.2.
Turning to `COc1ccc2c(c1)c(CC(=O)O)c(C)n2C(=O)c1ccc(Cl)cc1`, the fold change permeability is 1.7 (active).
As to `Cc1[nH]c(=O)c(C#N)cc1-c1ccncc1`, the fold change permeability was 0.8.
The result for `CC(C)=CCc1cc2c(cc1O)oc(=O)c1c3ccc(O)cc3oc21` reads 1.4 (active).
To `COc1ccc(-n2c(SCc3nc(-c4ccc(C)cc4)no3)nnc2-c2ccncc2)cc1` belongs 0.8.
Turning to `CC(=O)[C@]1(O)Cc2c(O)c3c(c(O)c2[C@@H](O[C@H]2C[C@H](N)[C@H](O)[C@H](C)O2)C1)C(=O)c1ccccc1C3=O`, the fold change permeability is 3.4 (active).
The result for `COc1ccc2cccc(CCNC(C)=O)c2c1` reads 0.8.
To `Cc1nc(N=Nc2ccc(C(=O)O)cc2)c(COP(=O)(O)O)c(C=O)c1O` belongs 0.7 (active); to `Clc1ccccc1C(c1ccccc1)(c1ccccc1)n1ccnc1`, 1.2.
To `Oc1ccccc1O` belongs 0.9; to `NCCCC(=O)O`, 0.8; to `NCCCCCCCCCCN`, 0.9.
`CC(C)NNC(=O)c1ccncc1`: the fold change permeability is 0.6 (active).
To `O=C(Nc1nc2ccccc2n1CCN1CCOCC1)c1cccc([N+](=O)[O-])c1` belongs 1.9 (active); to `Cn1ccc2cc3c(cc21)CCN3C(=O)Nc1cccnc1`, 1.4 (active).
To `COC(=O)C(N)Cc1ccc(Cl)cc1` (stereo not drawn) belongs 1.1.
Take `Nc1nc2[nH]c(=O)cnc2c(=O)[nH]1`: the fold change permeability is 1.4 (active).
To `CCCCOc1cc(CC2CNC(=O)N2)ccc1OC` (stereo not drawn) belongs 0.8.
For the molecule `CCOC(=O)Nc1ccc(NCc2ccc(F)cc2)nc1N`, the fold change permeability was 1.6 (active).
Turning to `N[C@@H](Cc1cc(CP(=O)(O)O)cc(-c2ccccc2Cl)c1)C(=O)O`, the fold change permeability is 0.9.
To `Nc1ncnc2c1ncn2[C@@H]1O[C@H](CO)[C@@H](O)[C@H]1O` belongs 1.
The result for `O=c1[nH]c2cc(C(F)(F)F)ccc2n1-c1cc(C(F)(F)F)ccc1O` reads 1.3 (active); that for `CC[C@@]1(O)C(=O)OCc2c1cc1n(c2=O)Cc2cc3c(CN(C)C)c(O)ccc3nc2-1`, 1.
Regarding `CC(C)C[C@H](NC(=O)[C@@H](O)[C@H](N)Cc1ccccc1)C(=O)O`, the fold change permeability is 1.
As to `O=C1Cc2c([nH]c3ccc(Br)cc23)-c2ccccc2N1`, the fold change permeability was 0.7 (active).
The result for `COc1cccc(OC)c1OCCNCC1COc2ccccc2O1` (stereo not drawn) reads 1.3 (active).
The result for `Oc1cc(O)c2c(c1)O[C@H](c1ccc(O)c(O)c1)[C@@H](O)C2` reads 0.8; that for `Cc1cc(C)cc(NC(=O)CN(c2cc([N+](=O)[O-])ccc2C)S(C)(=O)=O)c1`, 1.5 (active); that for `O=C1c2c(O)cc(O)cc2O[C@H](c2ccc(O)c(O)c2)[C@H]1O`, 1.
For `CN1C2CCC1CC(OC(c1ccccc1)c1ccccc1)C2` (stereo not drawn), the fold change permeability is 1.7 (active).
The result for `CN1C[C@H](C(=O)N[C@]2(C)O[C@@]3(O)[C@@H]4CCCN4C(=O)[C@H](Cc4ccccc4)N3C2=O)C[C@@H]2c3cccc4[nH]cc(c34)C[C@H]21` reads 1.4 (active).
To `CN1CCN2c3ccccc3Cc3ccccc3C2C1` (stereo not drawn) belongs 1.1.
The result for `Nc1nc(OCc2cc(Br)cs2)c2[nH]cnc2n1` reads 1.5 (active).
For the molecule `N[C@@H](Cc1ccc(F)cc1)C(=O)O`, the fold change permeability is 0.8.
For `O=C1N(c2ccccc2)c2ccccc2C1(Cc1ccncc1)Cc1ccncc1`, the fold change permeability was 0.9.
`O=C(c1ccc2c(c1)OCCO2)N1CCCCC1`: the fold change permeability was 1.2.
`Cn1c(=O)c2[nH]c(-c3ccc(S(=O)(=O)O)cc3)nc2n(C)c1=O`: the fold change permeability is 1.
To `COc1ccc(Cl)cc1C(=O)NCCc1ccc(S(=O)(=O)NC(=O)NC2CCCCC2)cc1` belongs 0.7 (active).
On to `Cc1cc(O)c2c(c1)C(=O)c1cc(O)cc(O)c1C2=O`, for which the fold change permeability is 1.3 (active).
To `CCCC(C(=O)OCCN(CC)CC)(c1ccccc1)c1ccccc1` belongs 1.2; to `CC(C)Cc1ccc(C(C)C(=O)O)cc1` (stereo not drawn), 2 (active).

The record behind these values is PubChem BioAssay.
